Bioassay records deposited in PubChem BioAssay by several laboratories.
ATG4B inh = inhibitors of human ATG4B cysteine protease. inhibition, % at 8.33 µM. ATG4B cleavage of LC3-PLA2, NBD-HPC fluorescence, 1 h. actives 0.51% (n = 340,000). Q9Y4P1; in the data active means inhibition above about 40%
Target sequence (Q9Y4P1 whole entry, looked up): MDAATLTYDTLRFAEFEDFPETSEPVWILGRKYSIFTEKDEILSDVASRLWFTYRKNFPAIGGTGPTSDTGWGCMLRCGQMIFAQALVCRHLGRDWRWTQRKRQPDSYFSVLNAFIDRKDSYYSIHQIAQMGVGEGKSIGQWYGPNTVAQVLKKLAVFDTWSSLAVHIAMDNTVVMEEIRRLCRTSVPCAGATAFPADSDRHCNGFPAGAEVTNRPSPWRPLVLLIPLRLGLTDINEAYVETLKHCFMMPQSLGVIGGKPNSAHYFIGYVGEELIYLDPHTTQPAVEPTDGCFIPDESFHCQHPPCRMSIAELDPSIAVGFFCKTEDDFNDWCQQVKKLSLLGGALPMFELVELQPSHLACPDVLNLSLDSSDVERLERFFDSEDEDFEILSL
Mot1-301 SUMO = blocks SUMOylation pathway, rescuing yeast Mot1-301 growth | actives 1% (n = 320,000) | AID 2716 | S. cerevisiae Mot1-301 growth rescue, ATP luminescence, 38.5C; percent above DMSO median, 100 means doubled | growth rescue, % at 18.8 µM;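 active means every valid replicate shows activation above 250% relative to neutral control wells; inactive means the rest, any valid replicate at or below 250%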
Calb FLC = C. albicans growth modulation with fluconazole | actives 0.57% (n = 300,000) | growth inhibition, % (test concentration not listed) | C. albicans CaCi-2 (fluconazole-resistant clinical isolate) + fluconazole, Alamar Blue growth, 48 h | AID 1979;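 active means growth inhibition above about 58% in most replicates, limit read from the data, passing the limit was not always enough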;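 further: all wells also contain fluconazole at 8 µg/ml as a sub-toxic cotreatment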
NadD block = blocks S. aureus nicotinate mononucleotide adenylyltransferase; purified NadD enzyme, colorimetric absorbance read-out; inhibition, % at 20 µM; actives 0.78% (n = 360,000); AID 602399; in the data active means inhibition above about 26%
FAS TE block = inhibitors of human fatty acid synthase thioesterase domain | P49327 | recombinant FAS-TE, OMFH fluorogenic substrate, fluorescence endpoint | inhibition, % at 15 µM | actives 0.67% (n = 360,000);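 active means compounds whose normalised, plate-corrected inhibition of enzyme fluorescence in the single-dose primary screen is 50% or more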
FAS-TE inh conf = FAS thioesterase (human) inhibition, confirmation | shares compounds with FAS TE block | recombinant FAS-TE, OMFH fluorogenic substrate, fluorescence | inhibition, % at 15 µM | actives 45% (n = 2,300) | AID 624325;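 active means compounds inhibiting the enzyme by at least 50% at 15 µM in any one of the replicates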
Of the large screens only hits and unclear results are named; the others gave an inactive call (follow-up assays come after a bar, where shown). In the library only some 3.1% were active in any assay of this set; here they are far more common.

CCn1cc(C(=O)NCc2ccc(Cl)cc2)c(=O)c2cc(S(=O)(=O)N(C)C)ccc21	FAS TE block 64.1 | FAS-TE inh conf 76.6
CCCCCN(C(=O)COC(=O)CSc1ccc([N+](=O)[O-])cc1)c1c(N)n(CCCC)c(=O)[nH]c1=O	FAS TE block 57.8 (no result: Calb FLC) | FAS-TE inh conf inactive
COc1ccccc1N(C)S(=O)(=O)c1ccc(C(=O)Nc2ccncc2)cc1	none (no result: Calb FLC)
CC(C)(C)NC(=O)c1ccc(COc2ccc(Cl)cc2Cl)o1	FAS TE block 65 | FAS-TE inh conf inactive
CCc1cccc2sc(N3CCN(C(=O)c4ccc([N+](=O)[O-])o4)CC3)nc12	FAS TE block 51.5 | FAS-TE inh conf 40.0
O=C(CCNC(=O)c1ccc([N+](=O)[O-])cc1)NCc1ccccc1	FAS TE block 59.5 (no result: Mot1-301 SUMO, Calb FLC) | FAS-TE inh conf 71.9
COc1cc(C(=O)Nc2ccc3c(c2)N(C(=O)CN2CCN(C)CC2)c2ccccc2CC3)cc(OC)c1OC	none
COc1ccc(C2=NOC(COc3ccc([N+](=O)[O-])cc3)C2)cc1 (stereo not given)	FAS TE block 54 | FAS-TE inh conf inactive
Oc1ccc(-c2nccs2)cc1	none (no result: Mot1-301 SUMO, Calb FLC)
COc1ccc([N+](=O)[O-])cc1NC(=O)CSc1ccccc1	none
Oc1cccc(/C=N/Nc2ncnc3c2ncn3Cc2ccccc2)c1	none
CC(=O)O[C@@H]1C[C@H]2C(C)(C)C(=O)C=C[C@]2(C)[C@H]2CC[C@@]3(C)[C@H](c4ccoc4)OC(=O)[C@H]4O[C@]43[C@@]21C	FAS TE block 50.8 | FAS-TE inh conf inactive
COc1ccccc1NS(=O)(=O)c1cc(NC(=O)c2ccc3ccccc3n2)ccc1Cl	FAS TE block 65.4 | FAS-TE inh conf inactive
CC(/C=C1\SC(=S)N(CCC(=O)Nc2ccc(O)cc2)C1=O)=C\c1ccccc1	none
O=C(NCC(F)(F)F)c1ccc(S(=O)(=O)N2CCN(C(=O)C3CCCO3)CC2)cc1 (stereo not given)	none (no result: Calb FLC)
CCn1cc(C(=O)NCc2ccc3c(c2)OCO3)c(=O)c2cc(S(=O)(=O)N(C)C)ccc21	FAS TE block 57.4 | FAS-TE inh conf 42.1
Cc1ccc(C)c(N2CCN(C(=S)NC3CCCCC3)CC2)c1	none
C#CCOCCOCCOCCNc1nc(N2CCN(C(=O)CCCCCCCCCCNC(=O)[C@H](CCCCN)n3cc(CCO)nn3)CC2)nc(N2CCN(C(=O)CCCCCCCCCCNC(=O)[C@H](CCCCN)n3cc(CCO)nn3)CC2)n1	none (no result: Calb FLC)
C=CCn1c(O)c(N=NC(=S)Nc2ccccc2C)c2cc(S(=O)(=O)N3CCOCC3)ccc21	Calb FLC 105.9, FAS TE block 64.0 | FAS-TE inh conf inactive
Nc1c(C(=O)O)sc2nc(-c3ccccc3)cc(-c3ccccc3)c12	none
CCN1C(=O)N(S(=O)(=O)C(F)(F)F)[C@@H](c2ccccc2)C(C(=O)OC)=C1C	none
CCn1cc(C(=O)NCCc2ccc(Cl)cc2)c(=O)c2cc(S(=O)(=O)N(C)C)ccc21	FAS TE block 74.6 (no result: Mot1-301 SUMO) | FAS-TE inh conf inactive
COc1ccc(CC(=O)N(C)Cc2ccc(C(C)(C)C)cc2)cc1S(=O)(=O)N1CCOCC1	FAS TE block 80.3 | FAS-TE inh conf 82.1
Cc1ccc(-c2c(C(=O)N(C)Cc3ccccc3)oc(=O)c3ccccc23)cc1	FAS TE block 53.6 | FAS-TE inh conf 51.1
Cc1ccc(N2C(=O)N3[C@H]4c5ccccc5OC[C@@H]4[C@@H](c4ccccc4)[C@@]3(C)C2=O)cc1	FAS TE block 55 | FAS-TE inh conf inactive
CCOC(=O)[C@@H]1[C@H]2COc3ccc(Br)cc3[C@@H]2N2C(=O)N(c3ccc(Br)cc3)C(=O)[C@@]12C	none (no result: Calb FLC)
CCOC(=S)SCC(=O)Nc1nc(C)c(C)s1	none (no result: Mot1-301 SUMO)
C[C@@]12C(=O)N(Cc3ccc(-c4ccccc4)cc3)CC(=O)N1[C@H](/C=C/c1ccccc1)[C@@H]1C(=O)N(c3ccccc3)C(=O)[C@@H]12	FAS TE block 50 | FAS-TE inh conf inactive
Cc1ccc(C)c(Nc2nn3c(=O)c4ccc(C(=O)NCc5cccnc5)cc4nc3s2)c1	none
N#CCCSc1nc(N2CCOCC2)c2c(c1C#N)CCCC2	FAS TE block 55.1 | FAS-TE inh conf 62.1
